Data published in PubChem BioAssay (NCATS).
Records with an inconclusive call do not appear. Values without a mark were called inactive. Calls follow the shape of the dose curve; as a rule, active = well fitted inhibition curve with a large enough effect; inconclusive = small, poorly fitted or top-dose-only effect; inactive = flat fitted curve, though single readings scatter.

Assay: qHTS to identify inhibitors of the type 1 interferon - major histocompatibility complex class I in skeletal muscle: primary screen against the NCATS Pharmaceutical Collection (AID 1347407)
Details: human skeletal muscle cells, IFN-b-induced MHC-I HiBiT luminescence, 24 h; series mostly up to 45.9 µM; activity change, negative = inhibition: at the top concentration
Outline: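 Luminescence from HiBiT-tagged endogenous HLA-B*08:01 served as the read-out of IFN-beta-induced MHC class I in CRISPR-engineered C25cl48 myoblasts. Cells received 4 ng/ml IFN-beta plus compound (high final 46 uM, […]) for 24 h.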
% is scaled to controls: 0 for no effect and ±100 for the full control effect.

SMILES	activity change, negative = inhibition [%]
CCOC(=O)[C@@](C)(N)Cc1ccc(O)c(O)c1	-5.79
NS(=O)(=O)Cc1noc2ccccc12	30.4
CCOC(=O)c1c(N)sc2c1CCN(Cc1ccccc1)C2	-5.84
CN(C)CCN1C(=O)c2ccccc2N(C)c2ccccc21	-12.9
CC[N+](C)(CC)CCOC(=O)C(O)(c1ccccc1)C1CCCCC1 (stereo not drawn)	-10.8
CCOCCn1c(N2CCCN(C)CC2)nc2ccccc21	-9.5
CN1CCc2cccc3c2[C@H]1Cc1ccc(O)c(O)c1-3	-7.87
C[N+]12CCC(CC1)C(OC(=O)C(O)(c1ccccc1)c1ccccc1)C2 (stereo not drawn)	6.09
O=C(Oc1cccc2cccnc12)c1ccccc1	-0.7
c1ccc(CC2=NCCN2)cc1	-8.73
O=C(O)Cc1csc(-c2ccc(Cl)cc2)n1	8.87
Cc1cc(CC(=O)O)c(C)n1-c1ccc(Cl)cc1	-6.52
OC[C@H]1O[C@@H](Oc2ccc(O)cc2)[C@H](O)[C@@H](O)[C@@H]1O	-4.4
CCC(Cc1c(I)cc(I)c(N)c1I)C(=O)O (stereo not drawn)	0.0194
O=C(NC1CCN(CCc2c[nH]c3ccccc23)CC1)c1ccccc1	0.841
CC(C)Cc1ccc(CC(=O)O)cc1	-10.2
O=C(O)CCC(=O)Nc1ccc(S(=O)(=O)Nc2nccs2)cc1	1.96
NCc1ccccc1Sc1ccccc1CO	-22
CNCCc1ccccn1	-20.8

SMILES	activity change, negative = inhibition [%]
CCOc1ccc(NC(C)=O)cc1	-6.01
NC(=O)C1(N2CCCCC2)CCN(CCCC(=O)c2ccc(F)cc2)CC1	4.99
CCCCCCCCCCCCCCCCO	1.29
CC(C)[C@@H]1CC[C@@H](C)CC1=O	-0.327
Nc1nc(-c2ccccc2)c(Br)c(=O)[nH]1	-9.05
CCc1nn(CCCN2CCN(c3cccc(Cl)c3)CC2)c(=O)n1CCOc1ccccc1	-10.4
N[C@H](C(=O)O)[C@@H](O)c1ccc(O)c(O)c1	-0.166
CN1CCN(C2=Nc3ccccc3Sc3ccc(Cl)cc32)CC1	-1.09
COc1cc(N)c(Cl)cc1C(=O)NC1CCN(Cc2ccccc2)CC1	-3.26
Nc1nc(Cl)nc2c1ncn2[C@@H]1O[C@H](CO)[C@@H](O)[C@@H]1F	-18.9
CCc1ccc(C(=O)C(C)CN2CCCCC2)cc1 (stereo not drawn)	3.01
CCN(CC)CCNC(=O)c1cc(Br)c(N)cc1OC	-1.41
CCc1cc(Cl)c(OC)c(C(=O)NC[C@@H]2CCCN2CC)c1O	-14.6
OCc1ccccn1	-3.19
FC1(F)C(F)(F)C(F)(F)C2(F)C(F)(F)C(F)(F)C(F)(F)C(F)(F)C2(F)C1(F)F (stereo not drawn)	7.75
CCN(CC)CCOC(=O)C(Cc1cccc2ccccc12)CC1CCCO1 (stereo not drawn)	1.26
CN1CCN(c2c(F)cc3c(=O)c(C(=O)O)cn4c3c2SCC4)CC1	-15.7
O=[N+]([O-])c1ccc(/C=N\O)o1	23.8
CC(=O)Nc1ccc(CC(=O)O)cc1	6.06
